Records with an inconclusive call do not appear. Entries that show only a call come without a potency. Activity calls are given as the source filed them. Calls follow the shape of the dose curve; as a rule, active = well fitted cell-killing curve with a large enough effect in the repeat runs; inconclusive = weak or mixed curves, or effect the other way; inactive = flat fitted curve, though single readings scatter.

A short description of this assay: qHTS assay to identify small molecule agonists of the androgen receptor (AR) signaling pathway in the presence of an antagonist - cell viability counter screen (AID 1259379). Also: nearly all actives have a fitted effect of over 25% in size. Conditions: MDA-kb2 viability, CellTiter-Fluor, 16 h; series mostly up to 92.4 µM. An excerpt: National Center for Advancing Translational Sciences [NCATS]
NIH Chemical Genomics Center [NCGC]
U.S. Environmental Protection Agency [EPA]
National Institutes of Environmental Health Sciences [NIEHS]
National Toxicology Program [NTP]
U.S. Food and Drug Administration [FDA]
Androgen receptor (AR) is an important member of nuclear receptor family. Its signaling plays a critical role in AR-dependent prostate cancer and other androgen related diseases. Considerable attention has been given in the past decades to develop methods to study and screen for the environmental chemicals that have the potential to interfere with metabolic homeostasis, reproduction, developmental and behavioral functions. Therefore AR binding assay for screening against androgen agonists and antagonists can be used to identify potential endocrine disruptors.
MDA-kb2 cells (from ATCC, deposited by Wilson et al.) are human breast carcinoma cells that were stably transfected with a luciferase reporter gene under control of the MMTV promoter that contains response elements for both androgen receptor (AR) and glucocorticoid receptor (GR). This particular screening for measuring luciferase reporter gene activity using MDA-kb2 cells against Tox21 10K library compounds is a confirmation study on agonist mode screening in the presence of AR-antagonist compound (Nilutamide) at 3.0uM final concentration. The cytotoxicity of the compounds was tested in parallel by measuring the cell viability using CellTiter-Fluor assay system (Promega, Madison, WI) in the same wells.
Tox21 Assay Protocol Summary:
MDA-kb2 cells (cells cultured without CO2) were dispensed at 3,000 cells/well in 4uL of culture medium into white wall/solid-bottom 1536-well plates (Corning Life Sciences, Corning, NY) using a Multidrop Combi (Thermo Fisher Scientific Inc., Waltham, MA) dispenser. The assay plates were incubated at 37C and 0% CO2 for 5hr. One uL of 3.0uM (final concentration) Nilutamide or assay buffer was added using two separate tips of Flying Reagent Dispenser (FRD, Aurora Discovery, San Diego, CA). Then 23nL of compounds dissolved in DMSO at 15 concentrations and positive controls were transferred to the assay plates using a Pintool station (Wako, San Diego, CA). The assay plates were incubated at 37C and 0% CO2 for 16 hr. After 15hr incubation at 37C, 1uL/well CellTiter-Fluor reagent (Promega Corporation) was added to each well of the assay plates using FRD. After 1hr incubation at 37C and 0% CO2, the fluorescence signal was measured using a ViewLux plate reader (PerkinElmer, Shelton, CT).
A general note: qHTS replaces the single test concentration by a dilution series.
For `O=C1CCCC1`, the Potency entry was “inactive”.

Regarding `CCNC(=S)NCC`, the Potency entry is “inactive”.

As for `CNC(=S)N(C)C`, the Potency result is “inactive”.

Take `N#Cc1ccccc1`: the Potency result is “inactive”.

Turning to `C[Si]1(C)O[Si](C)(C)O[Si](C)(C)O[Si](C)(C)O1`, the Potency result was “inactive”.

As for `COCCCN`, the Potency entry is “inactive”.

`CC(O)CC(C)(C)O` (stereo not given): the Potency entry is “inactive”.

Take `Cc1ccc(C(C)C)c(O)c1`: the Potency result was “inactive”.

With `CCCCCC(=O)O`, the Potency result was “inactive”.

As for `CN/C(=C\[N+](=O)[O-])NCCSCc1csc(CN(C)C)n1`, the Potency entry was “inactive”.

In the case of `O=C(O)CCCCCCCCC(=O)O`, the Potency entry is “inactive”.

On to `NCCCCCCN`, for which the Potency result was “inactive”.

Turning to `COc1ccc(N)c(C)c1`, the Potency result was “inactive”.

For `OCc1cccc(Oc2ccccc2)c1`, the Potency entry was “inactive”.

With `OCc1ccccc1`, the Potency entry is “inactive”.

Take `COc1ccc(CCC(C)=O)cc1`: the Potency result is “inactive”.

Take `CCCOC(=O)c1ccccc1`: the Potency entry was “inactive”.

On to `CC(C)(Oc1ccc(CCNC(=O)c2ccc(Cl)cc2)cc1)C(=O)O`, for which the Potency result was “inactive”.

Take `CCO[Si](CCCN)(OCC)OCC`: the Potency entry is “inactive”.

As for `CN(C)CCOC(=O)COc1ccc(Cl)cc1`, the Potency result was “inactive”.

For `O=C(O)Cn1c(=O)n(Cc2ccc(Br)cc2F)c(=O)c2ccc(Cl)cc21`, the Potency result is “inactive”.

Consider `CC(C)CC(=O)CC(C)CC(C)C` (stereo not given), for which the Potency entry was “inactive”.

On to `Cc1ccc(S(=O)(=O)N=C=O)cc1`, for which the Potency entry was “inactive”.

On to `C=CC[N+](C)(C)CC=C`, for which the Potency result was “inactive”.

In the case of `CC(CCO)CC(C)(C)C` (stereo not given), the Potency result was “inactive”.

As for `CC(C)c1cccc(C(C)C)c1`, the Potency result was “inactive”.

As to `CCCCCCC=O`, the Potency result was “inactive”.

Turning to `CC1(C)OC[C@@H]2O[C@@]3(C(=O)O)OC(C)(C)O[C@H]3[C@@H]2O1`, the Potency entry was “inactive”.

Regarding `CCNc1ccccc1`, the Potency entry is “inactive”.

For `CC(C)OP(=O)(CP(=O)(OC(C)C)OC(C)C)OC(C)C`, the Potency result is “inactive”.

Regarding `CC(C)CCCCCCCOC(=O)CCCCC(=O)OCCCCCCCC(C)C`, the Potency entry was “inactive”.

For the compound `C=CCCCCCCCCC(=O)O`, the Potency result was “inactive”.

Regarding `O=C1c2ccccc2CCc2ccccc21`, the Potency result is “inactive”.

In the case of `C=C(C)[C@H]1CC=C(C)C(=O)C1`, the Potency result was “inactive”.

As to `C[C@]12CCC(=O)C=C1CC[C@@H]1[C@@H]2[C@@H](O)C[C@@]2(C)[C@H]1CC[C@]2(O)C(=O)CO`, the Potency result was “inactive”.

`O=C(O)c1ccc(C(=O)O)c(C(=O)O)c1`: the Potency entry is “inactive”.

On to `CCCCOC(=O)c1ccc(N)cc1`, for which the Potency result was “inactive”.

On to `Brc1ccc(Br)c(Br)c1`, for which the Potency entry is “inactive”.

On to `C=CC(=O)OCCC(=O)O`, for which the Potency result was “inactive”.

Turning to `Nc1nc(N)nc(-c2ccccc2)n1`, the Potency entry was “inactive”.

For the origin of these results see PubChem BioAssay (Tox21).
